Laboratory results as given in PubChem BioAssay (NCI).
Compounds without any hit were thinned out: in the full panel of roughly 83,000, 20% have a hit.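 Method: cells in 96-well plates; compound added at one concentration; 48 h incubation; percent growth measured; values under 10 scored active.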 Values without a mark were called inactive. The source made the active and inactive calls.

Key:
Assay in all cases: NCI-60 one-dose screen, 48 h (100 = growth as untreated, 0 = no growth, -100 = all killed)
Conditions in all cases: 10 µM unless noted
NCI-H226 lung = system: NCI-H226 lung
NCI-H322M lung = system: NCI-H322M lung
HOP-62 NSCLC = system: HOP-62 NSCLC
NCI-H460 lung = system: NCI-H460 lung
HOP-92 NSCLC = system: HOP-92 NSCLC
NCI-H522 lung = system: NCI-H522 lung
A549/ATCC NSCLC = system: A549/ATCC NSCLC
786-0 renal = system: 786-0 renal
COLO 205 colon = system: COLO 205 colon
DU-145 prostate = system: DU-145 prostate

Compound | growth (NCI-H226 lung) | growth (NCI-H322M lung) | growth (HOP-62 NSCLC) [%] | growth (NCI-H460 lung) | growth (HOP-92 NSCLC) | growth (NCI-H522 lung) | growth (A549/ATCC NSCLC) [%] | growth (786-0 renal) | growth (COLO 205 colon) | growth (DU-145 prostate) [%]
CCOc1ccc([C@H]2C(C(=O)c3ccc(Cl)cc3)C3(N[C@@H]2c2ccccc2)C(=O)Nc2ccc(Br)cc23)cc1 (stereo not given in full) | 47.3% | 45.6% | 54.5 | 2.83% (active) | 16% | 51.5% | 26 | 23% | 19.3% | 47.6
Clc1ccc2c(OCCCN3CCOCC3)c3oc4ccccc4c3nc2c1 | 33.7% | 36% | 63.6 | 10.5% | 45.3% | 29% | 33.5 | 27.4% | 12.8% | 22.9
C=C1CC[C@H]2[C@@](C)(CCC3OC(c4ccc(OCc5cn(C6CC(OC(C)=O)C(OC(C)=O)C(COC(C)=O)O6)nn5)cc4)OC[C@]32C)[C@@H]1/C=C/C1=CCOC1=O (stereo not given in full) | 74.5% | 100% | 85.5 | 85.8% | 65.6% | 82.2% | 82.8 | 95.1% | 82.3% | 90
COc1cccc(-c2nn(-c3ccccc3)cc2-c2ccnc(N3CCN(C(=O)c4ccccc4)CC3)c2)c1 | 109% | 105% | 113 | 81.8% | 71.2% | 77.1% | 71.7 | 102% | 97.7% | 91.5
O=C(N/N=C/c1ccc[nH]1)c1[nH]c2ccc(Br)cc2c1-c1ccccc1 | 35.9% | 32.4% | 22.2 | 2.17% (active) | 15.5% | -20.2% (active) | 17.6 | 13.7% | 6.05% (active) | 20.6
CN1C(=O)N(c2ccccc2)C2N=C(N/N=C/c3ccccc3)SC21 (stereo not given) | 58.7% | 42.5% | 39 | 9.53% (active) | 55.1% | -12.3% (active) | 33 | 33.9% | 3.78% (active) | 19.6
COc1ccc(-c2nn3c(-c4ccccc4F)nnc3s2)cc1 | 89.4% | 75% | 67.5 | 30% | 76.9% | 20.2% | 56.6 | 72.5% | 41.6% | 72.2
Cn1ccnc1C(=O)/C=C/c1ccc(NC(=O)Nc2ccc(F)cc2)cc1 | 63.3% | 49.5% | 31 | 7.07% (active) | 78.2% | 14.7% | 36.4 | 27.3% | 49.5% | 35.1
Nc1c(C(=O)Nc2ccc(Cl)cc2)sc2nc(-c3cnccn3)cc(-c3cccs3)c12 | 13.2% | 70.2% | 44.4 | 63.1% | 52.6% | 93% | 68.8 | 71.2% | 95.7% | 70.3
CCCSc1nc(Nc2ccc(/C(C)=N\NC(N)=S)cc2)c(C#N)c(-c2ccc(OC)cc2)n1 | 27% | 80.8% | 31.6 | 42.8% | -20.9% (active) | 89% | 60.6 | 5.18% (active) | 113% | 52.2
NC(=O)c1cc(-c2ccc3ncnc(N4CCc5cc(F)c(Cl)cc54)c3c2)cnc1N | 9.39% (active) | -3.06% (active) | 27.9 | 20% | 15.8% | 19.1% | 16.9 | 12.8% | 54.8% | 14.3
Cn1ccnc1C(=O)/C=C/c1ccc(NC(=O)Nc2ccc(Cl)cc2)cc1 | 81.9% | 95.1% | 94.8 | 59.6% | 104% | 78.2% | 86.8 | 56.8% | 95.9% | 75.7
CCN1C(=S)N(CC)C2C1NN=C1SC(c3ccccc3)=CC(=O)N12 (stereo not given) | 101% | 110% | 100 | 117% | 103% | 94.5% | 101 | 104% | 115% | 117
C=CCn1c(SCC(=O)c2ccccc2)nnc1-c1c[nH]c2ccccc12 | 87.8% | 102% | 92.5 | 107% | 81.3% | 97.8% | 100 | 101% | 122% | 109
N#Cc1nc(-c2ccccc2)oc1N1CCC(CO)C1 (stereo not given) | 92.6% | 88.4% | 107 | 103% | 129% | 97.8% | 95.2 | 101% | 116% | 104
O=C(CSc1nc2sc3c(c2c(=O)n1-c1ccc(Cl)cc1)CCCC3)NNC(=O)Nc1ccc(Cl)c(C(F)(F)F)c1 | 53.4% | 52.2% | 58.8 | 11.8% | -12.3% (active) | 5.53% (active) | 34 | 52.2% | 53.4% | 32.2
CC(C)(C)Nc1nc2c(OCCc3ccccc3)cccn2c1-c1ccc(O)cc1 | 63% | 89.9% | 80.3 | 45.8% | 28.3% | 57.5% | 48.6 | 73.3% | 85.6% | 97.3
O=C1Nc2cc(Cl)ccc2/C1=C\c1ccc(OCc2ccc([N+](=O)[O-])cc2)cc1 | 81% | 75.1% | 79.8 | 59.9% | 45.8% | 66.9% | 78 | 51% | 92.9% | 79.9
CC1=C(C)C(=O)C(Nc2ccccc2)=C(Cl)C1=O | 96.9% | 99.3% | 92.6 | 95.7% | 46% | 83.5% | 99.8 | 99.2% | 107% | 101
O=C(CSc1nc2sc3c(c2c(=O)n1-c1ccc(Cl)cc1)CCCC3)NNC(=O)Nc1cccc(C(F)(F)F)c1 | 32.6% | 49.4% | 37.9 | 5.83% (active) | -14.1% (active) | 23.1% | 24 | 30.3% | 27% | 18.2
Cc1[nH]nc2ncc(C#Cc3cncc(C(=O)Nc4ccc(CN5CCN(C)CC5)c(C(F)(F)F)c4)c3)cc12 | 3.71% (active) | 44.3% | 28.9 | 10.7% | -23% (active) | 47.8% | 23.9 | 43.1% | -25.6% (active) | 36.4
CCCC(=O)NC(c1ccc(N(CC)CC)cc1)c1cc(C)c2cccnc2c1O (stereo not given) | 1.21% (active) | 27.8% | 17.4 | 1.53% (active) | 46.4% | 15.9% | 28.7 | 0.0799% (active) | 23.1% | 25.6
Nc1nc(N)c2c(n1)NC(c1ccc(F)cc1)CC(c1ccc(Nc3nc(NCCO)nc(Nc4ccc(Cl)cc4)n3)cc1)=N2 (stereo not given) | 22.2% | 29.1% | 68.1 | -54.5% (active) | -65.5% (active) | -18.4% (active) | 57 | -71.1% (active) | 28.4% | 12.2
COc1ccc(COc2ccc(/C=C3/C(=O)Nc4cc(Cl)ccc43)cc2)cc1 | 89.4% | 87.7% | 95.4 | 98.2% | 93.1% | 92% | 98.7 | 110% | 101% | 98.2
Cc1nc(-c2cc3ccccc3oc2=O)ccc1C(=O)/C=C/c1ccc(Cl)c(Cl)c1 | 108% | 104% | 107 | 100% | 95.4% | 98.9% | 107 | 99.3% | 113% | 102
Clc1ccc2c(NCCCn3ccnc3)c3oc4ccccc4c3nc2c1 | 51.4% | 40.7% | 65.9 | -7.61% (active) | 33.1% | 44% | 34.4 | -9.95% (active) | 31.8% | 24.6
